Assay outcomes: PubChem BioAssay, University of Kansas High Throughput Screening Laboratory
mHTT-CaM PPI inh – mutant huntingtin-calmodulin interaction inhibitors – biochemical, AlphaScreen, primary screen; P42858; AlphaScreen His-mHTT/GST-CaM binding, luminescence; AID 1671202, 2021; 3.6% of 190,000 active; inhibition, % at 15 µM;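 note: 0% = both proteins with DMSO and 100% = one protein alone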
Pf apPOL inh – Pf-apPOL inhibitors, biochemical, fluorescence. Plasmodium falciparum apicoplast DNA polymerase (apPOL). Recombinant Pf-apPOL, molecular beacon fluorescence, 1.5 h. inhibition, % at 10 µM. 0.25% of 210,000 active. AID 1794808, 2022
Starred values were filed as active, the others as inactive; ! = not active in a repeat. The sample as a whole holds a higher share of hits than the screen did. Cut-off read from the data, not from the text of the source: active = inhibition above about 50%; inactive = the rest.

Results for COc1ccc(/C=C(\C#N)c2[nH]nc(N)c2C#N)cc1Br ?
mHTT-CaM PPI inh: 69.2*; Pf apPOL inh: -0.4

Results for Cc1nn(CC(=O)Nc2cccc(C(F)(F)F)c2)c(=O)c2ccccc12 ?
mHTT-CaM PPI inh: 6.0; Pf apPOL inh: -3.4

What do the screens show for `CCc1ccc(N2C(=O)Nc3ccc(Br)cc3C2(O)C(=O)NC(C)C)cc1` (configuration not stated)?
mHTT-CaM PPI inh: 3.0; Pf apPOL inh: -10.8

How did CCOC(=O)c1cc(C)nc(Sc2ccccc2)c1C#N do in these assays?
Pf apPOL inh: -2.3

Results for COc1nccnc1NC1CCN(C(=O)c2n[nH]c3c2CCCC3)CC1 ?
mHTT-CaM PPI inh: 14.6; Pf apPOL inh: -1.5

Results for O=[N+]([O-])c1cc2c(cc1C=Nc1ccc3oc(-c4cccc(F)c4)nc3c1)OCO2 ?
mHTT-CaM PPI inh: 33.0; Pf apPOL inh: 2.2

Results for O=C1NC(=Nc2ccccc2Cl)S/C1=C/c1ccc([N+](=O)[O-])o1 ?
mHTT-CaM PPI inh: 60.0*; Pf apPOL inh: 10.3

How did Cc1cccc(N2CCN(C(=O)c3ccc(SCc4cccnc4)c([N+](=O)[O-])c3)CC2C)c1 (configuration not stated) do in these assays?
mHTT-CaM PPI inh: 98.0*; Pf apPOL inh: -4.1

How did Cc1ccc(CN2C(=O)NC3(CCN(C(=O)c4ccc(F)c(F)c4)CC3)C2=O)cc1 do in these assays?
mHTT-CaM PPI inh: 6.0; Pf apPOL inh: -4.8

How did O=C(c1ccccc1)N1CCC(CCNS(=O)(=O)c2ccc(Cl)cc2)CC1 do in these assays?
mHTT-CaM PPI inh: 55.3*; Pf apPOL inh: 5.2

How did CC(C)c1ccc(S(=O)(=O)NCCC2CCN(C(=O)c3ccccc3)CC2)cc1 do in these assays?
mHTT-CaM PPI inh: 50.8*; Pf apPOL inh: -1.1

What do the screens show for `CC(=O)Nc1ccc(Nc2nnc(-c3ccc(O)cc3)c3ccccc23)cc1`?
mHTT-CaM PPI inh: 33.0; Pf apPOL inh: -71.2

What do the screens show for `Cc1nc2c(C(=O)NCCc3ccc(Cl)cc3)cnn2c(C)c1Cc1ccccc1`?
mHTT-CaM PPI inh: 53.0*; Pf apPOL inh: -7.4

How did COc1cccc2cc(-c3nc4ccccc4[nH]3)c(=N)oc12 do in these assays?
mHTT-CaM PPI inh: 12.0; Pf apPOL inh: 74.6*

How did CCN1CCN(CCNC(=O)C2CCCN(c3ncc(-c4ccccc4)cn3)C2)CC1 (configuration not stated) do in these assays?
mHTT-CaM PPI inh: 4.3; Pf apPOL inh: -3.3

Results for NS(=O)(=O)c1ccc(N(S(=O)(=O)c2cccc(Cl)c2)S(=O)(=O)c2cccc(Cl)c2)cc1 ?
Pf apPOL inh: -1.4

What do the screens show for `COC(=O)c1ccc(Oc2coc3c4c(ccc3c2=O)OCN(Cc2ccc(OC)cc2)C4)cc1`?
mHTT-CaM PPI inh: 19.4; Pf apPOL inh: -18.3

Results for Cc1ccc(C(=O)N2CCC(CCNS(=O)(=O)c3cccc(C#N)c3)CC2)cc1 ?
mHTT-CaM PPI inh: 50.4*; Pf apPOL inh: -3.7

Results for CCc1[nH]c2ccccc2c1C ?
mHTT-CaM PPI inh: 50.5*; Pf apPOL inh: -10.7

What do the screens show for `CCCc1nc2c(c(=O)n1CC(=O)Nc1cc(F)ccc1C)CCN(Cc1ccccc1)C2`?
mHTT-CaM PPI inh: 7.8; Pf apPOL inh: 4.8

Results for Fc1ccc(NCc2ccc3c(c2)OCO3)cc1F ?
mHTT-CaM PPI inh: -2.8; Pf apPOL inh: 1.9

How did COc1ccc(OC)c(S(=O)(=O)N2CCCC(C)(C(=O)NCc3ccccc3)C2)c1 (configuration not stated) do in these assays?
mHTT-CaM PPI inh: 15.2; Pf apPOL inh: -3.0

How did O=C1NC(=Nc2ccccc2Cl)S/C1=C/c1ccccc1F do in these assays?
mHTT-CaM PPI inh: 66.0*; Pf apPOL inh: -1.6

What do the screens show for `Cc1cccc(-n2ncc3c(N4CCOCC4)ncnc32)c1`?
mHTT-CaM PPI inh: 1.1; Pf apPOL inh: 0.0

How did O=C(c1ccccc1O)N1N=C(c2ccc(Cl)cc2)CC1(O)C(F)(F)F (configuration not stated) do in these assays?
mHTT-CaM PPI inh: 59.0*; Pf apPOL inh: -1.3

How did O=C(CN1CCC(c2nc(-c3cccc(F)c3)no2)CC1)Nc1ccc(F)cc1F do in these assays?
mHTT-CaM PPI inh: -8.0; Pf apPOL inh: 1.8

What do the screens show for `CCCC1=C/C(=C\c2ccc(-c3ccccc3)o2)C(=O)O1`?
mHTT-CaM PPI inh: 50.0*; Pf apPOL inh: -3.8

Results for CC(C)CC(=O)Nc1cccc(NC(=O)c2cccs2)c1 ?
mHTT-CaM PPI inh: -2.2; Pf apPOL inh: -0.3

What do the screens show for `Cc1cc(S(N)(=O)=O)c(Cl)cc1Cl`?
Pf apPOL inh: -0.6

What do the screens show for `Cc1ccc(S(=O)(=O)N=C2C=CC(=O)c3ccccc32)c(C)c1`?
mHTT-CaM PPI inh: 86.0*; Pf apPOL inh: 4.5

How did Cn1c(=O)cc2c3c(c(Br)ccc31)C(=O)c1ccccc1-2 do in these assays?
mHTT-CaM PPI inh: 2.0; Pf apPOL inh: -1.6

What do the screens show for `CCOc1cc(/C=C2/C(=O)ON=C2C)ccc1OCc1ccc(Br)cc1`?
mHTT-CaM PPI inh: 13.0; Pf apPOL inh: 11.3

What do the screens show for `CC(C)(C)c1cc(C(F)(F)F)nc(N)n1`?
mHTT-CaM PPI inh: -1.7; Pf apPOL inh: 3.7

What do the screens show for `CC(C)COc1ccc(C=Nc2ccc(S(=O)(=O)Nc3ccccn3)cc2)cc1`?
mHTT-CaM PPI inh: -6.0; Pf apPOL inh: -0.6

Results for CC(C)(C)c1nnc(NC(=O)C2CC(=O)N(CCc3c[nH]c4ccc(Cl)cc34)C2)s1 (configuration not stated) ?
mHTT-CaM PPI inh: 54.8*; Pf apPOL inh: 0.1

What do the screens show for `COc1ccc(Br)c(C(=O)NCC(C)(O)CCSC)c1` (configuration not stated)?
mHTT-CaM PPI inh: -2.1; Pf apPOL inh: -3.3

What do the screens show for `Cc1ccc(C(=O)N2Cc3ccccc3CC2C(=O)O)cc1` (configuration not stated)?
mHTT-CaM PPI inh: 53.0*; Pf apPOL inh: -0.6

What do the screens show for `COc1ccc(C2=NN(C(=O)CN3CCCCC3)C(c3ccc(C)cc3C)C2)cc1` (configuration not stated)?
mHTT-CaM PPI inh: 100.1*; Pf apPOL inh: -6.7

Results for Fc1ccc(N2Cc3ccccc3C2)cc1 ?
mHTT-CaM PPI inh: -6.5

Results for CCOc1ccc(C(=O)Cn2c(=O)n(Cc3ccco3)c(=O)c3ccc(Cl)cc32)cc1Cl ?
mHTT-CaM PPI inh: 3.0; Pf apPOL inh: -0.7

Results for CC(=O)Nc1cc(C(=O)N2CCN(c3cccc(C)c3)CC2)c2ccc(C)nc2c1 ?
mHTT-CaM PPI inh: 68.3*; Pf apPOL inh: -402.1

How did O=C(Cc1cn2cc(F)ccc2n1)Nc1ccccc1 do in these assays?
mHTT-CaM PPI inh: 0.9; Pf apPOL inh: -5.0

Results for CC1=NN(c2nc(-c3ccc(C#N)cc3)cs2)C(=O)C1 ?
mHTT-CaM PPI inh: 16.4; Pf apPOL inh: -5.5

Results for Cc1ccsc1C(=O)NCc1ccc2c(c1)ncn2C ?
mHTT-CaM PPI inh: -2.5; Pf apPOL inh: -0.1

Results for CCN(c1cccc(C)c1)C(C(=O)Nc1ccc(OC)cc1)c1cc2c(cc1[N+](=O)[O-])OCO2 (configuration not stated) ?
mHTT-CaM PPI inh: 24.0; Pf apPOL inh: -6.3

Results for COc1ccc(-c2nc(NC(C)=O)sc2-c2ccc(OC)cc2)cc1 ?
mHTT-CaM PPI inh: 16.8; Pf apPOL inh: -2.9

What do the screens show for `CN1C(=O)C(O)(CC(=O)c2ccccn2)c2cc(Br)ccc21` (configuration not stated)?
mHTT-CaM PPI inh: 2.4; Pf apPOL inh: -5.7
